# Compound activity (PubChem BioAssay)
# This is a sample that favours compounds with a hit; in the whole collection about 5.7% have one here.
# DAX1 inh-1 – inhibits human nuclear receptor DAX1. hit rate 0.99% among 340,000. HEK293 Gal4-DAX1 luciferase reporter, luminescence. inhibition, % at 6.75 µM. AID 504766;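 active = inhibition above the mean over all tested compounds plus 3 SD, cut at about 4.2% in these data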;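 note: 0% = DAX1-transfected cells with DMSO and 100% = empty-vector control cells with DMSO; inhibition shows as a rise in luminescence from relieved DAX1 repression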
# Target sequence (P51843 207-470 limits assumed): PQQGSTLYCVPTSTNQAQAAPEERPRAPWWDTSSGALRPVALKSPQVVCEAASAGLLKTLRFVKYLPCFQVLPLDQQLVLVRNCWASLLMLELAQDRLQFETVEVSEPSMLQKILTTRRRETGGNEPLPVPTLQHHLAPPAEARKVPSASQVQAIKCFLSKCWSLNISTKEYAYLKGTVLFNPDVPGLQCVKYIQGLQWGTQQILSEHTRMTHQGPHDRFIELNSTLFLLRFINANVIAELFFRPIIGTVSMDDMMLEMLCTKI
# AHR act – activates the human aryl hydrocarbon receptor | P35869 | AHR-responsive luciferase reporter cells, luminescence | activation, % at 5 µM | hit rate 2.5% among 320,000; in the data active = activation above about 47%;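 note: 0% = vehicle wells and 100% = reference agonist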
# ssDAF-12 act – activators of S. stercoralis DAF-12 nuclear receptor; hit rate 1% among 370,000; HEK293 ssDAF-12/GRIP1 lit1-tk-luc reporter, luminescence; % of 3 µM dafachronic acid response; activation, % at 6.8 µM;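 active = activation above the mean over all tested compounds plus 3 SD, cut at about 0.9% in these data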;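 note: 0% = DMSO-only wells and 100% = 3 µM delta7-dafachronic acid wells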
# hcDAF12 agonist – H. contortus DAF-12 activation, primary screen | HEK293 hcDAF-12 lit1-tk-luc reporter, luminescence; 0% DMSO, 100% Δ7-dafachronic acid | activation, % at 6.8 µM | hit rate 1.4% among 370,000;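 active = activation above the mean of all tested compounds plus 3 SD, cut at about 5.5% in these data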;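 note: 100% = response to 3 µM Δ7-dafachronic acid high control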
# DAX1 inh-2 – blocks DAX1 repression of SF-1 activated StAR promoter; AID 652010; HEK293T StAR-luciferase reporter, SF-1/DAX-1 repression relief; inhibition, % at 6.8 µM; hit rate 1.1% among 370,000;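 active = inhibition above the mean over all tested compounds plus 3 SD, cut at about 3.6% in these data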;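 note: 0% = DAX-1 cells with DMSO and 100% = cells lacking DAX-1 with DMSO; higher inhibition means more luminescence from relief of DAX-1 repression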
# hgDAF-12 ag – activates the H. glycines DAF-12 receptor ligand-binding domain; activation, % at 6.8 µM; HEK293 GAL4-hgDAF12 UAS-luciferase reporter, agonist luminescence; normalized to butyrate control; hit rate 1.8% among 370,000;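 active = activation above a cutoff set at the mean of all screened compounds plus 3 SD, cut at about 10% in these data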;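 note: 0% = DMSO wells and 100% = sodium butyrate wells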
# DAX1 conf – NR0B1 (human) inhibition, confirmation | inhibition, % at 6.8 µM | hit rate 87% among 2,400 | shares compounds with DAX1 inh-2 | HEK293T StAR-promoter luciferase reporter, SF-1/DAX-1 repression;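 active = inhibition above the average of every tested compound plus 3 SD, cut at about 3.8% in these data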;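 note: 0% = DAX-1 cells with DMSO and 100% = no DAX-1 control cells with DMSO; active compounds raise luminescence by relieving repression of the StAR reporter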
# SF1 mutant ctr – nonselective inhibitor or artifact in SF-1 mutant DAX1 counter-screen; shares compounds with DAX1 inh-2; HEK293 StAR-luciferase, SF-1 AF2 mutant, luminescence; inhibition, % at 6.8 µM; hit rate 78% among 2,400; AID 652136;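 active = inhibition above the mean of all tested compounds plus 3 SD, cut at about 3% in these data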;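 note: 0% = DAX-1 transfected cells with DMSO and 100% = cells without DAX-1 with DMSO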
# Starred values were filed as active, the others as inactive; nt = no result shown.
SMILES,DAX1 inh-1,AHR act,ssDAF-12 act,hcDAF12 agonist,DAX1 inh-2,hgDAF-12 ag,DAX1 conf,SF1 mutant ctr
O=C(CCC1CCCN(C(=O)c2cc3ccccc3o2)C1)NCc1ccc(F)c(F)c1 (stereo unspecified),3,12,0,0,1,4,nt,nt
CCC(C)N=CC1=C(O)C(C(=O)OC)C(C)(C)CC1=O (stereo unspecified),0,1,0,0,1,0,nt,nt
CCN(CC)S(=O)(=O)c1ccc(S(=O)(=O)NCC2CCCO2)cc1 (stereo unspecified),0,-1,-2,-1,0,-1,nt,nt
Cn1cccc1C(=O)NCC1COc2ccccc2O1 (stereo unspecified),2,nt,-1,3,4.7*,7,5.1*,2
CCc1ccc(OCC(=O)NC2CCCCC2)c(Br)c1,1,32,0,4,6.9*,9,6.9*,4.4*
Cc1ccn2c(=O)nc(SCC(=O)NCc3ccccc3Cl)nc2c1,-1,0,-1,1,-1,1,nt,nt
COCCCNC(=O)C[C@H]1C[C@H](C(=O)N2CCOCC2)[C@@]2(CCC3CCCC3)c3[nH]c4cc(-c5ccco5)ccc4c3CCN2C1=O,-1,nt,-1,0,5.8*,-2,1,1
O=C(NC1CCCC1)C1CCCN(S(=O)(=O)c2cccc3cccnc23)C1 (stereo unspecified),-2,2,-1,0,0,1,nt,nt
Cc1cccc2nc(COc3ccc4ccccc4c3Br)cn12,6.5*,16,0,6.0*,4.8*,10,12*,7.3*
COc1ccc(-c2ccc(C(=O)N3CCOCC3)c3occc23)c(C)c1,nt,nt,-2,-4,-2,-4,nt,nt
Clc1cccc(-c2cc3nc4c(c(NCc5ccco5)n3n2)CCCC4)c1,1,28,-1,2,4.5*,8,12*,4.8*
COc1ccc(-c2csc(NNC3=NCCCCC3)n2)cc1,nt,31,0,0,1,6,nt,nt
CC12CCC(=O)N1C(C(=O)NNC(=O)c1ccc(Br)cc1)CS2 (stereo unspecified),2,2,-1,-1,5.5*,3,1,-1
COC(=O)C1CCN(C(=O)c2ccc3nc(-c4cccc(OC)c4)oc3c2)CC1,-1,10,0,2,4.8*,5,8.3*,5.0*
O=C(c1ccco1)N1CCN(C(=O)c2ccco2)C1=S,0,nt,-1,-1,0,2,nt,nt
O=c1cc(-c2ccc(O)c(O)c2)oc2ccc3ccccc3c12,-4,nt,0,3,8.4*,10*,1,-5
COc1ccc(C(CNC(=O)c2cccc(NC(=O)c3cccs3)c2)N2CCCC2)cc1 (stereo unspecified),1,6,-1,1,4.5*,2,6.4*,3.7*
Cc1ccc(C(=O)NCC(=O)Nc2cc(C)ccn2)cc1,1,6,0,4,4.8*,5,6.8*,4.5*
O=C(Nc1ccc(Br)cc1)NC1CCCCCCC1,2,14,0,1,5.1*,11*,9.1*,6.0*
CCOc1ccc(C2N(c3ccc(Cl)cc3)C(=O)C3CCCN32)cc1OC (stereo unspecified),1,3,-1,2,2,1,nt,nt
Cc1cccnc1NC(=O)COc1ccc2c(c1)CCC2,0,-2,1.0*,1,6.1*,9,4.7*,2
Cc1cccc(C)c1N1C(=O)c2ccccc2NC(=O)C1C(=O)NCCc1ccccc1F (stereo unspecified),nt,nt,-1,0,4.7*,1,2,0
CC(C)(O)CCC(C)(C)O,0,1,-1,2,1,2,nt,nt
CC(C)(C)c1ccc(C(=O)NC(=S)NNC(=O)COc2ccccc2)cc1,1,29,0,2,12*,11*,2,2
O=C(NCCC1=CCCCC1)c1ccc([N+](=O)[O-])cc1,3,19,-1,5,4.6*,13*,13*,7.2*
SMILES,DAX1 inh-1,AHR act,ssDAF-12 act,hcDAF12 agonist,DAX1 inh-2,hgDAF-12 ag,DAX1 conf,SF1 mutant ctr
O=C(NC1CCCCC1)C(c1ccc(-c2ccccc2)cc1)n1c(=O)c(-c2ccco2)nc2ccccc21 (stereo unspecified),nt,nt,0,1,4.8*,4,-1,-1
O=C1CC(NS(=O)(=O)c2cc(F)ccc2F)CN1c1ccc2c(c1)OCCO2 (stereo unspecified),2,-2,-1,0,-1,-1,nt,nt
CCOc1ccc(-c2cc(C(=O)Nc3ccc(F)cc3)[nH]n2)c(C)c1,nt,nt,0,3,7.4*,12*,10*,6.7*
COc1ccc(Cl)cc1C(=O)Nc1ccncc1,-2,-2,-1,-2,0,3,nt,nt
CCCS(=O)(=O)Nc1ccc(N2CCCCC2)c(S(=O)(=O)Nc2ccccc2OC)c1,1,nt,-1,-1,1,-1,nt,nt
CCc1ccc(/C=N/Nc2ncnc3nc[nH]c23)cc1,0,45,-1,3,5.2*,11*,14*,1
C=CCOC(=O)C(CO)NC(=O)CCCC(=O)O (stereo unspecified),nt,nt,-1,-2,0,7,nt,nt
CCOc1ccc(NC(=O)c2ccco2)cc1S(=O)(=O)N1CCCC1,0,1,0,0,5.1*,-1,3,1
O=C(NCCn1ccc2ccccc21)c1ccc2c(c1)OCO2,3,19,0,4,4.8*,8,13*,7.9*
O=C(Nc1cccc(S(=O)(=O)N2CCCCC2)c1)C1=NN(c2ccccc2)C(=O)CC1,0,30,0,5,-1,-2,nt,nt
CC(=O)c1cccc(NC(=O)c2ccc3c(c2)CCCC3)c1,2,4,-1,2,8.2*,13*,8.8*,5.4*
Cc1ccc2c(c1)COc1c3ccc(C(=O)NCCO)cc3nn1-2,2,-4,0,2,1,7,nt,nt
O=C(NCCc1ccc(F)cc1)c1ccc([N+](=O)[O-])cc1,2,8,-1,2,6.7*,9,7.3*,3.9*
O=C(Nc1cccc(-c2ccc(N3CCOCC3)nn2)c1)c1ccccc1,-1,-2,-1,2,4.7*,6,3,2
CC(=O)N1c2ccc(S(=O)(=O)N3CCC(C(=O)Nc4ncccc4C)CC3)cc2CC1C (stereo unspecified),0,1,0,-1,-1,0,nt,nt
